Six1-Eya2 inh – blocks human Six1 binding to Eya2. Q15475+O00167. AlphaScreen GST-Six1/His-Eya2 binding, biochemical; active compounds read low. activity change, % (no concentration beside the values). 360,000 tested, 0.56% active. AID 651725; in the data active means activity change below about -65%; inconclusive means mostly about -30% to -63%
Target sequence (O00167 whole entry, looked up): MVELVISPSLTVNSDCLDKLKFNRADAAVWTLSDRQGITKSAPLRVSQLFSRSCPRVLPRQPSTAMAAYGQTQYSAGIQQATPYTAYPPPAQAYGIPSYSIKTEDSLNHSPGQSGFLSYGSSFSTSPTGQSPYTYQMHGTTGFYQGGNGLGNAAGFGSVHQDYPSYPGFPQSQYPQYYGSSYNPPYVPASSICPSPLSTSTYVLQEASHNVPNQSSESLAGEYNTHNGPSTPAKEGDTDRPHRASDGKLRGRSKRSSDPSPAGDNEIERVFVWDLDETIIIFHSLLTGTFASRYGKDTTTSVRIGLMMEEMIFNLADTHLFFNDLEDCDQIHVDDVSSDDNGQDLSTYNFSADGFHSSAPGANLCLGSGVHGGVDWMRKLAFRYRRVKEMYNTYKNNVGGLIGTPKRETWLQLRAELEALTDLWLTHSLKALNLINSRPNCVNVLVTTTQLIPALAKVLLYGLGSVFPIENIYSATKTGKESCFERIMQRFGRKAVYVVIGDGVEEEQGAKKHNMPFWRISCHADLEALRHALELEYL
Target sequence (Q15475 whole entry, looked up): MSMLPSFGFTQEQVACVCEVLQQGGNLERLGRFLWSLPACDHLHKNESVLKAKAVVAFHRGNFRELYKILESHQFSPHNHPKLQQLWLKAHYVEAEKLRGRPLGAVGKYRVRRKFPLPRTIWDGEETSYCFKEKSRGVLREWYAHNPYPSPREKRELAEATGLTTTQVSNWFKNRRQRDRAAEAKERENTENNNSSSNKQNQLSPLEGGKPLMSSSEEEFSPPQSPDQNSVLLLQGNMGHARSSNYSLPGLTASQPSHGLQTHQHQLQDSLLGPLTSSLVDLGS
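AlphaScreen with GST-Six1 and His-Eya2 (5X mix: 250 nM and 500 nM), glutathione donor and nickel acceptor beads; buffer 50 mM Tris pH 8.0, 300 mM NaCl, 1 mM TCEP; 1 h at 37 C in the dark.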
IL1B secr inh – blocks inflammasome-driven IL-1 beta release; 360,000 tested, 4.7% active; activity change, % at 57.5 µM; THP-1 LPS/ATP IL-1B secretion, AlphaLISA, 16 h; active compounds read low; in the data active means activity change below about -50%; inconclusive means mostly about -30% to -49%
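Secreted IL-1B measured by AlphaLISA bead assay after 16 h compound exposure of THP-1 cells; compounds (final up to 57.5 uM) added 1 h before LPS (250 ng/mL) and ATP (1.25 mM) stimulation; lower signal means less secretion.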
TDP1 cell CPT – DT40-hTDP1 cell growth loss with CPT | Potency, µM (series often up to 46.2 µM), for inactives: at the top dose activity change, negative = growth inhibition, most hits filed as inhibitors | 420,000 tested, 12% active | chicken DT40 Tdp1-/-;hTDP1 cells + 20 nM CPT, ATP luminescence, 48 h; further: potency means the concentration at half of the fitted maximal effect; nearly all actives have a fitted effect of over 55% in size
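Chicken DT40 Tdp1-/- cells complemented with human TDP1, 400 cells/well, exposed to compounds plus 20 nM camptothecin for at least 48 h at 37 C; viability read as ATP content by CellTiter-Glo luminescence.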
CtBP-E1A inh – CtBP/E1A binding inhibition | AlphaScreen GST-E1A/His-CtBP binding, 1536-well; active compounds read low | 340,000 tested, 0.49% active | activity change, % (concentration not given with the values); in the data active means activity change below about -65%; inconclusive means mostly about -30% to -63%
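GST-E1A and His-tagged CtBP (125 nM each as 5X stock) were preincubated with pin-transferred compound for 2 h at 37 °C in the dark, then glutathione donor and nickel acceptor beads were added for 1 h before AlphaScreen reading.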
TDP1 cell noCPT – qHTS for Inhibitors of human tyrosyl-DNA phosphodiesterase 1 (TDP1): qHTS in cells in absence of CPT; 420,000 tested, 15% active; Potency, µM (highest dose often 46.2 µM), for the others: at the highest dose activity change, negative = growth inhibition, hits mostly inhibitors; DT40 Tdp1-/- hTDP1 cells, no CPT, ATP luminescence, 48 h; further: potency means the concentration at half of the fitted maximal effect; nearly all actives have a fitted effect of over 55% in size
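Stably hTDP1-transfected Tdp1-null chicken DT40 cells were treated with library compounds minus camptothecin and grown for at least 48 hr at 37 °C, after which cellular ATP was quantified by luminescence.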
TDP1 inh – inhibitors of human tyrosyl-DNA phosphodiesterase TDP1; Q9NUW8; recombinant TDP1, AlphaScreen DNA substrate cleavage; Potency, µM (doses to about 130 µM), for inactives: at the top dose activity change, negative = inhibition, hits mostly inhibitors; 350,000 tested, 0.28% active; further: potency means the concentration at half of the fitted maximal effect; nearly all actives have a fitted effect of over 40% in size
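E. coli-derived human Tdp1, 1 nM final. Cpd preinc 15 min RT; substrate 15 nM final, 5 min RT; AS bead mix 10 ug/ml final, 10 min RT. Signal loss = tyrosine-FITC cleavage. No-enzyme wells = max signal.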
* = called active by the depositor; ? = inconclusive; nt = no result shown. Hits are enriched below; roughly 18% of the tested compounds scored in any of these assays. Unless noted, the call rests on the fitted dose curve; in most records, active means well fitted curve in the direction sought with a large enough effect; inconclusive means small, poorly fitted or top-dose-only effect, or another doubt; inactive means no such curve, though single readings can be large; an effect the other way counts as inactive or inconclusive. On the % scale 0 is the no-effect control and ±100 the full control effect.

SMILES	Six1-Eya2 inh	IL1B secr inh	TDP1 cell CPT	CtBP-E1A inh	TDP1 cell noCPT	TDP1 inh
CN(C)CCNC(=O)C(=O)NCC(c1cccnc1)N1CCN(c2ccc(F)cc2)CC1 (stereo not drawn)	nt	nt	-15.4%	nt	-23.4%	6.5%
Cc1ccc(-c2csc(NC(=O)N3CCOCC3)n2)cc1	4.0	-23.9	?	-2.7	?	2.4%
COc1ccc(CN(C)CC(=O)Nc2cc(OC)c([N+](=O)[O-])cc2C)c(OC)c1	-20.7	?	13µM*	-12.1	14.6µM*	5.3%
CC(SC1=NCCS1)C(=O)Nc1nnc(-c2ccc(F)cc2)s1 (stereo not drawn)	-3.1	-52.8*	-8.9%	-9.6	-21.8%	6.5%
CN(C)c1nc2c(c(=O)n(C)c(=O)n2C)n1Cc1ccccc1	19.3	42.8	-11.7%	1.7	-25.5%	0.0%
Nc1nc(SCc2ccccc2)c2ncn(Cc3ccccc3)c2n1	-0.1	-63.8*	?	4.7	?	nt
CCOC(=O)c1c(NC(=O)CSc2nnnn2-c2ccccc2OCC)sc2c1CC(C)(C)NC2(C)C	-13.1	-78.3*	?	0.7	14.6µM*	nt
Cc1cc(C)c(NC(=O)CN2C(=O)NC3(CCCc4ccccc43)C2=O)c(Cl)c1 (stereo not drawn)	-7.1	-19.7	?	6.2	18.4µM*	-4.7%
CCCCN(CCCC)CCCNC(=O)c1ccc2nc(-c3ccccc3NC(C)=O)c(=O)[nH]c2c1	-5.8	-4.0	-9.1%	nt	0.4%	-4.6%
COc1cc(/C=C2/SC(=S)N(Cc3ccccc3)C2=O)ccc1OCC(=O)O	-18.1	5.8	0.7%	-17.0	2.7%	nt
O=C(COC(=O)c1cc([N+](=O)[O-])ccc1NCCO)Nc1ccc2c(c1)OCO2	16.4	30.0	3.2%	-8.4	4.6%	-2.4%
CC(C)CNC(=O)C1(C)CCCN1C(=O)Cc1cccc2ccccc12 (stereo not drawn)	-3.5	34.8	9.2µM*	0.6	8.2µM*	nt
Cc1ccccc1Nc1nc(N)nc(COC(=O)CCNS(=O)(=O)c2ccccc2)n1	11.5	-1.9	-2.4%	0.0	2.0%	nt
Cc1cc(NC(=O)CCC(=O)NNC(=O)c2ccc(C(C)(C)C)cc2)no1	0.8	13.0	-11.9%	27.4	-15.9%	2.6%
COc1cc(C2Nc3ccccc3C(=O)N2Cc2ccco2)ccc1O (stereo not drawn)	nt	nt	?	nt	?	3.7%
O=C(C1CC(=O)N(c2ccccc2F)C1)N1CCOCC1 (stereo not drawn)	-1.6	-7.3	20.6%	nt	-7.9%	0.5%
O=C(Nc1ccc(C(F)(F)F)cc1)c1csc(-c2ccncc2)n1	2.8	?	-10.2%	-13.3	?	3.7%
CC(Sc1nnc2c(n1)[nH]c1ccccc12)C(=O)NC1CCCCC1 (stereo not drawn)	-21.1	-28.2	23.1µM*	-11.4	20.6µM*	nt
Nc1c(C(=O)NCc2ccco2)nnn1-c1ccccc1	0.0	-9.5	8.9%	-0.3	-17.0%	7.9%
COc1ccc(/C=C2\SC(=S)N(CCCC(=O)Nc3ccccn3)C2=O)cc1OC	-23.4	3.2	?	-10.8	29.1µM*	0.0%
CNS(=O)(=O)c1cccc(C(=O)NCC2(N3CCCCC3)CCCCC2)c1	6.8	-1.3	-15.8%	1.4	3.0%	50.1µM*
N#Cc1ccc(C(=O)Nc2cc(-c3ccc(F)cc3)nn2-c2ccccc2)cc1	2.0	-6.2	14.6µM*	3.8	?	nt
Cc1ccc(NC(=O)COC(=O)c2cccnc2)c(C)c1	-0.7	1.1	-4.0%	3.9	-8.0%	2.5%
Cc1cc(S(=O)(=O)N2CCCCC2)c(C)s1	-0.6	22.7	-1.4%	nt	1.9%	1.9%
COC(=O)c1ccc(CNC(=O)c2nc(Cn3nc(C)c(Br)c3C)no2)cc1	nt	nt	nt	nt	nt	4.5%
SMILES	Six1-Eya2 inh	IL1B secr inh	TDP1 cell CPT	CtBP-E1A inh	TDP1 cell noCPT	TDP1 inh
Cc1cccc(NS(=O)(=O)c2cccc(C(=O)N3CCN(C/C=C/c4ccccc4)CC3)c2)c1	-10.2	-54.3*	?	-2.6	?	3.7%
O=C(Nc1ccncc1)c1ccc(Cl)c(Cl)c1	1.0	?	-22.4%	-5.6	11.6µM*	1.6%
CCOC(=O)c1cc(OC)c2cccc(CN3CCCC(C)(C(=O)NCCOC)C3)c2c1 (stereo not drawn)	12.9	0.0	9.2µM*	19.4	6.51µM*	nt
Cc1ccc(-c2nnc(Nc3ccc(OCC(N)=O)cc3)c3ccccc23)cc1S(N)(=O)=O	-21.8	48.4	-12.6%	-21.4	21.5%	nt
COc1ccccc1-n1cnc(N)c1C(=O)c1ccccc1	-2.8	-12.9	9.2µM*	1.0	8.2µM*	0.0%
O=C(c1ccc(F)cc1)N1CCN2C(=O)c3ccccc3C12c1ccc(Cl)cc1 (stereo not drawn)	-6.2	-25.7	?	-14.2	?	2.6%
Cc1ccccc1-c1nc(CN2CCC(C(=O)NCCCN3CC(C)CC(C)C3)CC2)c(C)o1 (stereo not drawn)	-2.8	-6.4	23.1µM*	0.9	?	4.9%
Cc1cccc(Nc2nc3c(c(=O)n(C)c(=O)n3C)n2Cc2ccccc2)c1	28.2	14.3	-16.0%	0.0	-0.6%	5.7%
O=C(CCCCn1c(=O)[nH]c2ccccc2c1=O)NCCC1=CCCCC1	2.2	3.4	-4.5%	4.8	-29.5%	5.9%
CCOc1ccc(-c2cc(OC(=O)c3ccc(F)cc3)c3c(C)oc(C)c3c(=O)c2)cc1	nt	nt	?	nt	16.4µM*	3.2%
O=C(NCCOCCO)C(=O)Nc1c2c(nn1-c1ccc(F)cc1)CSC2	nt	nt	7.0%	nt	1.0%	7.8%
COC(=O)c1cccc(NC(=O)C2CCCN2C(=O)c2cccs2)c1 (stereo not drawn)	4.2	-6.6	5.0%	-17.4	8.7%	-1.5%
Cc1c(-c2ccccc2)nc2ccccc2c1C(=O)Oc1ccc([N+](=O)[O-])cc1	-12.4	-50.9*	8.2µM*	-21.2	5.8µM*	-1.9%
Cc1ccc(CNS(=O)(=O)c2ccc3c(c2)CC(C)N3C(=O)C2CCC2)cc1 (stereo not drawn)	nt	nt	?	nt	20.6µM*	5.0%
CCc1ccc(C(=O)CSc2nc(-c3ccccc3)nc3c2CCCC3)cc1	nt	nt	3.9%	nt	-10.6%	nt
CC1=CC(=NOC(=O)c2cccc([N+](=O)[O-])c2)C=C(C)C1=O	5.4	-85.0*	18.4µM*	6.2	11.6µM*	-2.3%
CCC(=O)N1CCc2cc(Br)cc(S(=O)(=O)CCC(=O)N3CCN(c4cccc(C)c4)C(C)C3)c21 (stereo not drawn)	nt	nt	?	nt	?	5.9%
C(#Cc1ccccc1)C[N+]1(CC#Cc2cccc3ccccc23)CCOCC1	-2.9	-84.4*	6.51µM*	-23.4	4.61µM*	-1.2%
Cc1cc2n(n1)C(c1ccccc1)CC(c1ccc(Br)cc1)=N2 (stereo not drawn)	0.0	?	16.4µM*	-8.5	?	-5.7%

Screening results as filed in PubChem.
